# Screening data as filed in PubChem.
# Coupling enz = counter-screen for Giardia aldolase inhibitors: coupling enzyme system. coupling enzyme system counterscreen, AmpLite Red fluorescence. activity change, negative = inhibition, % at 58.2 µM, hits read low. hit rate 0.67% among 290,000; in the data active = activity change below about -30%
#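 Counterscreen of the coupled detection system alone, without aldolase: glyceraldehyde-3-phosphate coupling enzymes plus AmpLite Red readout. Compounds at 57.5 uM final, 10 min RT preincubation, 20 min RT reaction, fluorescence 525/598 nm.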
# Sfp PPTase inh = blocks B. subtilis Sfp PPTase activity | Q9F4F7 | Biochemical Sfp PPTase activity, qHTS | Potency, µM, hits mostly inhibitors | hit rate 3.5% among 310,000;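 also: the enzyme is Sfp with the accession as filed and its product quenches rhodamine fluorescence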
#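 After 15 min at room temperature with compound, 15 nM Sfp received 5 uM rhodamine-CoA plus 12.5 uM BHQ-2-ybbR (50 mM Hepes pH 7.6, 10 mM MgCl2). Rate came from the fluorescence difference over 30 min, ex 525/em 598 nm.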
# Tau fluor cs = counter-screen for tau fibril formation inhibitors | AID 1463 | Potency, µM (highest dose often 57.7 µM) | tau K18 P301L Alexa594 fluorescence, heparin fibrillization | hit rate 0.93% among 280,000; also: nearly all actives have a fitted effect of over 55% in size
#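 Human K18 P301L tau (15 uM unlabeled plus 0.24 uM Alexa 594-labeled, final) in 100 mM sodium acetate pH 7 was mixed with compound and 20 uM heparin and incubated 6 hr at 37 C.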
# KDM4E inh = blocks human JMJD2E demethylase activity; Potency, µM (top dose mostly 57.1 µM), most hits filed as inhibitors; hit rate 1.6% among 230,000; JMJD2E catalytic domain, FDH-coupled NADH fluorescence (FDH is formaldehyde dehydrogenase); also: nearly all actives have a fitted effect of over 50% in size
# Target sequence (B2RXH2 1-337 limits assumed): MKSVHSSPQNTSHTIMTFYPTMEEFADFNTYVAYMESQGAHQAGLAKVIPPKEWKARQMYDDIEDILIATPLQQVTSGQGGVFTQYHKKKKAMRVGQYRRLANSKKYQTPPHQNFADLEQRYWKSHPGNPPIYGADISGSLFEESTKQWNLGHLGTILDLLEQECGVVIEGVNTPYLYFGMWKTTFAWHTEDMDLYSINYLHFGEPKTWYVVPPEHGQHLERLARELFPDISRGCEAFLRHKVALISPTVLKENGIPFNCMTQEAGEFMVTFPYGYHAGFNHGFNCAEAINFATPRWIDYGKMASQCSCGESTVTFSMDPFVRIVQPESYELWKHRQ
# Tau fibril FP = blocks human tau fibril formation measured by polarization. P10636. K18 P301L tau heparin fibrillization, Alexa594 FP, 6 h. Potency, µM (highest dose often 57.7 µM), usual class: inhibitors. hit rate 0.39% among 280,000; also: nearly all actives have a fitted effect of over 55% in size
# Target sequence (P10636 561-689 P618L limits assumed): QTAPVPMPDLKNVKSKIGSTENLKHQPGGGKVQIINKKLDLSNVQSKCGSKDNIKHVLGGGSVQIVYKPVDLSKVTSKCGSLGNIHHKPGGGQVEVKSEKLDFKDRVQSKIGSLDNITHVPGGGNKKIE
#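 Recombinant K18 P301L […], labeled with Alexa 594 at 0.24 uM over 15 uM unlabeled; heparin inducer 20 uM final; 37 C, 6 hr; FP endpoint.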
# Tau fibril ThT = inhibitors of human tau fibril formation, thioflavin T binding; P10636; recombinant tau K18 P301L (four-repeat tau fragment), heparin-induced fibrillization, ThT fluorescence; Potency, µM (series often up to 57.4 µM), usual class: inhibitors; hit rate 2.1% among 270,000; also: nearly all actives have a fitted effect of over 55% in size
#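 K18 P301L tau (15 uM + 0.24 uM Alexa 594-tagged), heparin 20 uM, NaOAc pH 7, 6 h 37 C; ThT 30 uM, 1 h RT, ex 450/em 510 nm.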
# Numbers stand for hits; 0 = inactive; ? = inconclusive; - = no result given; [ ] = another dose, or the depositor's remark. Shown are actives, neighbours in structure and some others; about 5.3% of the full set was active somewhere. Unless noted, calls follow the shape of the dose curve; as a rule, active = well fitted curve in the direction sought with a large enough effect; inconclusive = small, poorly fitted or top-dose-only effect, or another doubt; inactive = no such curve, though single readings can be large; an effect the other way counts as inactive or inconclusive.
SMILES,Coupling enz,Sfp PPTase inh,Tau fluor cs,KDM4E inh,Tau fibril FP,Tau fibril ThT
Nc1c(Cl)ncnc1N/N=C/c1ccnc2ccccc12,0,35µM,0,0,0,0
COc1cc(C(=O)Nc2scc(-c3ccc(Br)cc3)c2C(=O)O)cc(OC)c1OC,0,0,-,-,-,-
CCCCC(=O)N/N=C/c1ccc(-c2ccc([N+](=O)[O-])cc2)o1,0,0,?,0,0,4.5µM
CCC1C(=O)CC2CCN3C(=O)CCC1C23 (stereo not given),0,0,-,-,-,-
CCOc1ccccc1NC(=O)C(=O)Nc1ccc2nc3n(c(=O)c2c1)CCCCC3,-,-,0,-,0,?
Cn1c(=O)c(-c2cc(F)cc(F)c2)nc2cnc(Nc3ccccc3)nc21,0,0,-,-,-,-
Cc1nn(C)cc1-c1csc(N)n1,0,0,0,0,0,0
COc1ccc(S(=O)(=O)c2ccc(OC)cc2)cc1,0,0,0,0,0,0
CC[N+](C)(CC)CC(=O)OCC1C(C)C=C(C)CC1C (stereo not given),0,89.1µM,0,0,0,0
CCN(CC)C(=O)CSc1nc2c(sc(=S)n2-c2ccccc2)c(=O)n1-c1ccccc1OC,0,0,-,-,-,-
Cn1cccc1/C=C1\SC(=S)N(CC(=O)O)C1=O,0,0,0,0,0,11.2µM
CCOC(=O)c1c(S(=O)(=O)N2CCC(C(=O)NCc3cccc(OC)c3)CC2)c(C)n(C)c1C,-,-,0,-,0,0
Cc1ccc(S(=O)(=O)N[C@H]2COC(=O)C/C=C\[C@@H](C)COC(=O)C/C=C\[C@@H]2C)cc1,0,0,0[11.6 µM],-,0[11.6 µM],0[11.5 µM]
C[C@H]1O[C@@H](n2cnc3c(N)ncnc32)C[C@@H]1OP(=O)(O)OP(=O)(O)OP(=O)(O)O,0,0,-,-,-,-
CN(C)C=Nc1nonc1-c1ccccc1,0,0,0,0,0,0
Cc1c(-c2cccc(NC(=O)Nc3ccc(Cl)cc3)c2)nc2ncccn12,-,-,10µM[quencher],-,20µM,0
COc1ccccc1/C=C1/C(=O)N(c2ccc([N+](=O)[O-])cc2)N=C1C,0,0,-,-,-,-
O=C(O)c1ccccc1/C=N/NC(=O)c1cc(-c2ccco2)nc2ccccc12,0,10µM,0,?,0,?
CN1/C(=C\C(=O)Nc2ccc(Br)cc2)C(C)(C)c2ccccc21,0,0,7.1µM[quencher],?,0,?
COC(=O)c1ccccc1NC(=O)c1ccc(COc2ccccc2)o1,0,?,0,?,0,0
CCN(CCCc1ccccc1)CCCc1ccccc1,0,0,0,8.91µM,0,0
Cn1ncc(Cl)c1C(=O)N/N=C/c1cccc(OC2CSC2)c1,-39.8,0,0,0,0,0
CCN(CC)CCNC(=O)c1[nH]c2ccc(OCc3ccccc3)cc2c1C,0,?,20µM[quencher],?,0,0
CCn1ccc2c(OCC(=O)Nc3ccc(C(C)=O)cc3)cccc2c1=O,-,-,0,-,?,0
COc1ccc(-c2nn(-c3ccccc3)cc2C(=O)Nc2nccs2)cc1,0,0,?,?,28µM,0
SMILES,Coupling enz,Sfp PPTase inh,Tau fluor cs,KDM4E inh,Tau fibril FP,Tau fibril ThT
COc1cccc(CNC(=O)Nc2cccs2)c1,0,45µM,0,0,0,?
O=C(Cc1ccc(F)cc1)N/N=C/c1ccccn1,0,56.2µM,0,0,0,0
Cc1ccccc1C1CC(=O)Oc2cc(C)c(Cl)c(C)c21 (stereo not given),0,0,0,-,0,0
COc1cc(C(=O)Nc2ccc(N(C)C)cc2)cc(OC)c1OC,0,0,0,0,0,16µM
CCOC(=O)C1=C(C)N=c2s/c(=C/c3cccc([N+](=O)[O-])c3O)c(=O)n2C1c1cc(OC)c(OC)c(OC)c1 (stereo not given),0,56.2µM,-,-,-,-
O=C1/C(=C/c2ccc(C(=O)O)cc2)CCC/C1=C\c1ccc(C(=O)O)cc1,0,0,0,0,?,10µM
Cc1ccc(-n2c(C)cc(C3N=C(N)Nc4nc5ccccc5n43)c2C)c(C)c1 (stereo not given),0,?,0,0,0,0
CC1(C)Cc2c(C#N)c(N3CCCC3)nc(-c3ccco3)c2CO1,0,17.8µM,0,?,?,?
O=[N+]([O-])c1ccc(N/N=C/c2cccc(O)c2)cc1,0,0,-,-,-,-
